Assay outcomes deposited in PubChem BioAssay by National Center for Advancing Translational Sciences (NCATS).
Shown are actives, neighbours in structure and some others; about 2.4% of the full set was active somewhere.
D2 PAM-1 = human D2 receptor positive allosteric modulation | 360,000 compounds, 0.23% hits | potentiation, % (concentration not given with the values) | DiscoveRx D2 beta-arrestin cells, luminescence, 90 min; 100% = 57 uM dopamine signal | P14416 | AID 624464; in the data active = potentiation above about 50%; inconclusive = mostly about 30% to 49%
Target sequence (P14416 whole entry, looked up): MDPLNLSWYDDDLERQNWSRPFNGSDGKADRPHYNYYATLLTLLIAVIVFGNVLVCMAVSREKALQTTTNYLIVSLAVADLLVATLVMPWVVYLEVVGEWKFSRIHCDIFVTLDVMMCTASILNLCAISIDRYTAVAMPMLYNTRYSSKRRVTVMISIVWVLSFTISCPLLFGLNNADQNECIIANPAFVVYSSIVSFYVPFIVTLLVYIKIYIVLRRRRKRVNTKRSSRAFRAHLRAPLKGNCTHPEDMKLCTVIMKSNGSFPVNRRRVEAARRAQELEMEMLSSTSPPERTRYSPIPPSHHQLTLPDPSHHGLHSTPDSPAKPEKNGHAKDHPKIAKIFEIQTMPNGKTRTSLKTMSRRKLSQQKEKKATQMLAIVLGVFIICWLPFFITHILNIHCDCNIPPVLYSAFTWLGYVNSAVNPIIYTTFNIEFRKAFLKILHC
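PathHunter beta-arrestin assay in DiscoveRx D2 cells. Compounds were added with an EC20 of dopamine (50 nM final) for 90 min at 37 deg C. Luminescence was read 1 h after detection reagent, with 57 uM dopamine as the EC100 control.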
D2 PAM-2 = positively modulates the human D2 dopamine receptor allosterically; 340,000 compounds, 0.34% hits; HEK293 T-REx D2, calcium flux, EC20 dopamine potentiation; potentiation, % at 10 µM; AID 485347;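 active = potentiation over 3 SD above the plate norm, cut at about 30% in these data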; also: 0% is about no effect
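Primary screen. Calcium kinetics in induced HEK293 T-REx D2 cells: compound pre-addition 180 s, EC20 dopamine, 180 s more.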
D2 ag-1 = human D2 receptor agonism in beta-arrestin assay. DiscoveRx PathHunter D2 beta-arrestin, luminescence, 90 min; 100% = 57 uM dopamine signal. activation, % (test concentration not listed). AID 624465. 360,000 compounds, 0.084% hits; in the data active = activation above about 40%; inconclusive = between about 15% and that limit
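Agonist mode: compounds alone added to overnight-plated D2 PathHunter cells for 90 min at 37 C, with 57 uM final dopamine (EC100) defining full response. Beta-arrestin recruitment detected by chemiluminescent reagent, read after 1 h at ambient temperature.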
D2 antag = D2 dopamine receptor (human) antagonism. inhibition, % at 10 µM. AID 485344. 340,000 compounds, 2% hits. P14416. HEK293 TREx D2 cells, calcium flux, dopamine EC80; in the data active = inhibition above about 30%; inactive = below that, where a call was filed; also: 0% is about no effect
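Overnight-induced (tetracycline, 30 C) HEK293 T-REx cells carrying force-coupled D2 receive a no-wash calcium dye, then compound, then EC80 dopamine at 180 s; signals are read kinetically throughout.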
D2 ag-2 = agonists of human D2 dopamine receptor; P14416; HEK293 T-REx D2 cells, calcium flux agonist mode; activation, % at 2 µM; 340,000 compounds, 0.53% hits;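 active = activation over 3 SD above normal in the single-dose calcium agonist read, cut at about 30% in these data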; also: 0% is about no effect
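In this primary screen, compounds producing a positive calcium signal within 180 s of addition to tetracycline-induced, force-coupled HEK293 Trex D2 cells are flagged; cells are dye-loaded with a no-wash calcium kit beforehand.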
D3 ag = activates human D3 dopamine receptor beta-arrestin recruitment | shares compounds with D2 ag-2 | DiscoveRx D3 beta-arrestin cells, luminescence, 90 min | Potency, µM (top dose mostly 76.9 µM), without a hit: at the top dose activation, usual class: activators | 2,300 compounds, 4% hits | AID 720506;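 also: potency is read from the fitted curve at half-maximal effect; 100% = dopamine control response; nearly all actives have a fitted effect of over 70% in size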
D2 ag-3 = activates human D2 dopamine receptor in D3 counterscreen | shares compounds with D2 ag-2 | DiscoveRx PathHunter D2 beta-arrestin, luminescence, 90 min; response scale: percent relative to full dopamine signal | Potency, µM (titrated, usually from 76.9 µM), for inactives: at the top dose activation, usual class: activators | 2,300 compounds, 5.9% hits; also: potency is read from the fitted curve at half-maximal effect; % of control where 0% means no effect; nearly all actives have a fitted effect of over 70% in size
* hit, by the source's call; ? = inconclusive; · = no result shown. Unless noted, calls follow the shape of the dose curve; as a rule, active = well fitted activation curve with a large enough effect; inconclusive = small, poorly fitted or top-dose-only effect; inactive = flat fitted curve, though single readings scatter.

SMILES	D2 PAM-1	D2 PAM-2	D2 ag-1	D2 antag	D2 ag-2	D3 ag	D2 ag-3
CCC(=O)Nc1ccc2c(c1)nc(CCN1CCN(c3ccccc3)CC1)n2C	-8.9	-21.6	3.7	21.1	61.5*	-5.4%	6.6%
NC(=O)c1ccc(NC(=O)CN2CCN(c3ccc(Cl)cc3)CC2)cc1	-1.9	6.3	-4.1	·	·	·	·
CC(CCc1ccccc1)NCC#N (centres undefined)	-7.8	-17.4	8.3	33.6*	56.7*	8.0%	6.5%
Cc1c(C(=O)NCCN2C(=O)S/C(=C\c3cccnc3)C2=O)cccc1[N+](=O)[O-]	-9.2	0.6	1.0	-2.2	0.2	·	·
CCOc1ccccc1CNCc1cccn1-c1nnc(N2CCN(c3ccccc3)CC2)s1	·	-3.9	·	·	0.5	·	·
Oc1ccc(CN2CCCCC2)c2cccnc12	-1.8	-4.8	0.2	2.7	0.6	·	·
Nc1nc(CN2CCN(c3ccccc3)CC2)nc(N2CCCc3ccccc32)n1	54.2*	·	?	·	·	35.5µM*	?
COC(=O)CC1Oc2ccc(F)cc2-n2cc(-c3ccc(C)cc3)nc21 (centres undefined)	·	5.1	·	·	0.4	·	·
COc1ccc(N2CCN(C(c3ccccc3)c3nnc(-c4ccccc4Cl)o3)CC2)cc1 (centres undefined)	·	10.8	·	·	-0.6	·	·
COc1cc(CN2CCN(CCCc3ccccc3)CC2CCO)cc(OC)c1 (centres undefined)	-22.8	-27.2	5.3	65.3*	63.0*	-0.4%	5.1%
O=C(CSc1ccc2nnc(-c3ccncc3)n2n1)NCC1CCCO1 (centres undefined)	-5.7	11.5	-4.8	12.9	0.4	-11.1%	-0.6%
CN(C)/C=C1\C(=O)Nc2ccccc21	-19.5	-11.2	-4.1	-4.0	0.0	·	·
CCOC(=O)N1CCc2c(sc3c2c(=O)n(Cc2ccccc2)c(=O)n3Cc2c(F)cccc2Cl)C1	·	-7.4	·	·	·	·	·
CCN(CC)S(=O)(=O)c1cc(NC(=O)c2ccc(-n3cncn3)c([N+](=O)[O-])c2)ccc1C	7.7	-19.0	5.7	-18.7	56.9*	20.1%	16.6%
O=C(c1ccco1)N1CCN(CCCCOc2cccc3ccccc23)CC1	3.3	-25.5	?	83.6*	75.5*	?	?
CN1/C(=C\C=C(C#N)C#N)C(C)(C)c2ccccc21	0.4	1.6	0.7	24.1	5.5	·	·
NC(=O)c1ccc(NC(=O)CN2CCN(c3ccccc3)CC2)cc1	-14.9	-22.1	14.6	62.9*	72.5*	?	?
O=C(NNC(=S)NC1CCCCC1)c1sc2ccccc2c1Cl	-11.3	-18.9	-4.5	-18.6	-0.3	·	·
Cc1cccc(NC(=O)CCS(=O)(=O)c2cc(Br)cc3c2N(C(=O)C2CC2)CC3)c1	·	13.5	·	·	·	·	·
Cc1ncoc1C(=O)N1CCCC(N2CCN(c3ccccc3F)CC2)C1 (centres undefined)	-25.7	-11.8	-3.0	1.1	35.9*	-14.3%	-1.6%
COc1ccc(CCNCc2c(C(=O)O)c(C)n(Cc3ccccc3C)c2C)c(OC)c1	·	3.7	·	·	-0.3	·	·
CCCn1c(COc2ccccc2)nc2ccccc21	2.8	·	?	·	·	?	18.3%
CCCCC/C=C/C1=CC(=O)C[C@H](c2ccc3c(c2)OCO3)C1	-10.1	-3.8	-3.2	30.8*	0.5	-5.4%	-0.9%
Cc1ccc2[nH]c3c(=O)n(CC(=O)N4CCCC(C)C4)ncc3c2c1 (centres undefined)	·	-8.4	·	·	·	·	·
